RAD52 inh = RAD52 (human) annealing inhibition | P43351 | recombinant RAD52 DNA annealing, FRET fluorescence | 360,000 tested, 0.46% active | inhibition, % at 18.7 µM | AID 651710;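 active = every replicate showing at least 50% inhibition; inconclusive = mean inhibition at least 50% but not in every replicate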
miR122 inh = blocks miR-122 activity in Huh7 sensor cells; Huh7 miR-122 Renilla luciferase sensor, 48 h; neutral wells = 0, positive control = 100; activation (reporter increase), % at 12.5 µM; 340,000 tested, 0.3% active; AID 602342;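 active = mean replicate activation score at least 90 and every replicate individually at or above 90; inconclusive = only one of the two criteria met; inactive = neither criterion met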;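 also: higher luciferase means less miR-122 activity so hits act as miR-122 inhibitors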
RAD54 inh = inhibitors of human RAD54 branch migration; RAD54 Holliday junction branch migration, FAM/BHQ fluorescence; 360,000 tested, 0.14% active; inhibition, % at 10.4 µM;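 active = mean normalized replicate activity at least 40 and at least half of replicates scoring 40 or more; inconclusive = only one of the two criteria met; inactive = mean below 40 and under half of replicates reaching 40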;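 also: 0% = median of neutral control wells and 100% = median of positive control wells; inhibitors cause a drop in the FAM fluorescence signal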
Glyco luc inh = blocks N-linked glycosylation in D54 reporter cells; D54 ERlucT glycosylation luciferase reporter, 24 h; percent of 100 nM tunicamycin response; reporter increase, % at 12.5 µM; 360,000 tested, 0.23% active;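 active = mean luciferase reporter signal, scaled so untreated is 0 and the glycosylation-blocking control 100, at or above a set limit in every replicate; inconclusive = mean reaches the limit but not every replicate does; inactive = mean below the limit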;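 also: luciferase carries N-glycosylation sites so blocking glycosylation raises the light; 0% = median of neutral control wells and 100% = median of 100 nM tunicamycin wells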
FID counter = counter-screen for HCV NS3 helicase inhibitors: DNA intercalator displacement | inhibition, % at 7.9 µM | AID 1845 | 290,000 tested, 0.17% active | DNA fluorescent intercalator displacement, fluorescence; in the data active = inhibition above about 37%;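 also: 0% = vehicle and 100% = reference compound; higher means more ethidium bromide displaced from hairpin DNA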
NRP1-CendR mod = NRP-1/CendR interaction modulation; FAM-RPARPAR peptide binding to NRP-1, fluorescence polarization; 360,000 tested, 0.85% active; inhibition, % at 25 µM; O14786;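 active = inhibition or corrected inhibition above about 18%, plus a signal ratio from 0.5 to 1.5, limit read from the data, passing the limit was not always enough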
Target sequence (O14786 whole entry, looked up): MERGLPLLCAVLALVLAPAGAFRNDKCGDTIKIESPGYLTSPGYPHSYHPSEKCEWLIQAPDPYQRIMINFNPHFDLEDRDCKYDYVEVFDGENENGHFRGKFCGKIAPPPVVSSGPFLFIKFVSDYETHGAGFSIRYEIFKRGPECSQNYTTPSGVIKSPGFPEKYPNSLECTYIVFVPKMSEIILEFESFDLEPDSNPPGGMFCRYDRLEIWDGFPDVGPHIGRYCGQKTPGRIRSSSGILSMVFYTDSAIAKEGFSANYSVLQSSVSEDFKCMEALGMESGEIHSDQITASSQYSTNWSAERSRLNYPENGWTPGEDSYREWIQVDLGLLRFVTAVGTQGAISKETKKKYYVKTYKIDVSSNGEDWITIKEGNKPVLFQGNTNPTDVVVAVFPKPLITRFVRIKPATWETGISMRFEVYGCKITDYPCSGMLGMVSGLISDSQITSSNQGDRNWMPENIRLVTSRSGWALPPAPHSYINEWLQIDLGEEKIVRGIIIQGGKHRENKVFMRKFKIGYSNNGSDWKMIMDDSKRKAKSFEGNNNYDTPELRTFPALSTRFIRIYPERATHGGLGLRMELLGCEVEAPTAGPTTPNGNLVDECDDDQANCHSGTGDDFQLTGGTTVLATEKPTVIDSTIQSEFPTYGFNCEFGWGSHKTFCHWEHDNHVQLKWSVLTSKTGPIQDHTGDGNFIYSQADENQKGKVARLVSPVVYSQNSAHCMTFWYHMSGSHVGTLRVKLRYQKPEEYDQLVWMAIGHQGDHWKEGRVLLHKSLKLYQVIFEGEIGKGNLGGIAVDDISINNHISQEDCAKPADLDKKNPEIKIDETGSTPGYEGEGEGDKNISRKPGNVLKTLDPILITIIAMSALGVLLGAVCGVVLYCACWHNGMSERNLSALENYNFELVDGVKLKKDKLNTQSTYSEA
RAD52 DNA ctr = counter-screen for RAD52 inhibitors: DNA binding compounds | shares compounds with RAD52 inh | Salmon sperm DNA/acridine orange FP displacement | AC50, µM | 1,000 tested, 8% active | AID 652128;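 active = fitted half-maximal concentration for signal loss at or below twice the highest dose tested, in every separate run, actives reach about 64 µM in these data; inconclusive = runs disagree, or flat partial signal loss, or poor fit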
Active calls of the source: *; [ ] = dose if it differs, or a comment. Most compounds without a hit are left out; they make up all but 1.5% or so of the library.

What do the screens show for `CC(=O)N(CCN(C)C)c1nc2cc3c(cc2s1)OCCO3`?
RAD52 inh: 55.3*; miR122 inh: -0.7; RAD54 inh: 38.3; Glyco luc inh: 1.1; FID counter: 4.6; NRP1-CendR mod: 6.6; RAD52 DNA ctr: inactive

Results for CC(=O)N/N=C/c1cc([N+](=O)[O-])ccc1OCCOc1ccccc1 ?
miR122 inh: -0.1; RAD54 inh: -9.7; Glyco luc inh: -1.0; FID counter: 7.2; NRP1-CendR mod: 9.0

How did Cn1cc(C(=O)N/N=C/c2ccc3c(c2)OCO3)c2ccccc21 do in these assays?
RAD52 inh: -3.1; miR122 inh: 15.0; RAD54 inh: 15.4; Glyco luc inh: 14.5; FID counter: -9.4; NRP1-CendR mod: -1.5

Results for COc1ccc(/C=N\NC(=O)c2ccc(-c3ccccc3)cc2)c(OC)c1OC ?
RAD52 inh: -1.1; RAD54 inh: -1.1; Glyco luc inh: 0.2; FID counter: -32.6; NRP1-CendR mod: 8.0

Results for COc1ccc(S(=O)(=O)c2c(C)c(NS(=O)(=O)c3ccccc3)cc(C)c2O)cc1 ?
RAD52 inh: -8.6; Glyco luc inh: 0.3; FID counter: -9.9; NRP1-CendR mod: 9.0

What do the screens show for `COc1ccc2[nH]c3c(C)c4ccncc4c(C)c3c2c1`?
RAD52 inh: 99.6*; miR122 inh: -19.5; RAD54 inh: 36.5; Glyco luc inh: -1.0; FID counter: 77.1*; NRP1-CendR mod: 20.0; RAD52 DNA ctr: inactive

What do the screens show for `CCN(CC)CCn1c(=N)n(CC(=O)c2ccc(Br)s2)c2ccccc21`?
RAD52 inh: 51.0*; miR122 inh: 3.4; RAD54 inh: 16.9; Glyco luc inh: -2.4; FID counter: 17.9; NRP1-CendR mod: 2.2; RAD52 DNA ctr: inactive

Results for NC(=O)CC(NC(=O)Cc1ccc(Cl)cc1)c1ccc(NCCc2ccccc2F)c([N+](=O)[O-])c1 (configuration not stated) ?
RAD52 inh: -10.3; miR122 inh: 0.2; RAD54 inh: -3.5; Glyco luc inh: 0.5; NRP1-CendR mod: -21.3

What do the screens show for `C[C@@H]1CN([C@H](C)CO)C(=O)c2cc(NC(=O)Cn3cnnn3)ccc2O[C@@H]1CN(C)C(=O)Nc1ccc(F)cc1`?
RAD52 inh: 4.2; miR122 inh: 3.2[16.7 µM]; RAD54 inh: -1.3

Results for CN(C)CCCN(C(=O)CCOc1ccccc1)c1nc2c(F)cccc2s1 ?
RAD52 inh: 95.5*; Glyco luc inh: -9.1; FID counter: 6.7; NRP1-CendR mod: 16.8; RAD52 DNA ctr: inactive

How did N=C(N)c1ccc(N=Nc2c(O)ccc3c2[nH]c2ccccc23)cc1 do in these assays?
RAD52 inh: 102.4*; miR122 inh: 0.9; Glyco luc inh: -11.6; NRP1-CendR mod: 72.5*; RAD52 DNA ctr: inactive

Results for COc1ccc(C(CCN2CCOCC2)c2c(OC)cc(OC)c3c(-c4ccccc4)cc(=O)oc23)cc1 (configuration not stated) ?
RAD52 inh: 50.6*; miR122 inh: 89.0; RAD54 inh: 2.9; Glyco luc inh: -8.4; NRP1-CendR mod: -5.4; RAD52 DNA ctr: inactive

How did C[C@H](CO)N1C[C@H](C)[C@@H](CN(C)Cc2ccc(Cl)c(Cl)c2)Oc2ccc(NC(=O)c3ccncc3)cc2CC1=O do in these assays?
RAD52 inh: 35.6; miR122 inh: -3.5[16.7 µM]; RAD54 inh: 6.2

What do the screens show for `CO[C@H]1CN(C)C(=O)c2cc(NC(C)=O)ccc2OC[C@H](C)N(C(=O)CN(C)C)C[C@H]1C`?
RAD52 inh: 4.8

Results for C[C@H]1CN([C@@H](C)CO)C(=O)c2cc(-c3cccnc3)cnc2O[C@H]1CN(C)Cc1ccccc1 ?
miR122 inh: -3.5[16.7 µM]

Results for CCOc1ccc(CCN2C(=S)N([C@@H](Cc3ccc(O)cc3)CN3CCC[C@@H]3CN3C(=S)NC[C@@H]3Cc3ccccc3)C[C@@H]2CC(C)C)cc1 ?
RAD52 inh: 51.4*; miR122 inh: 3.0; RAD54 inh: -1.1; Glyco luc inh: -9.4; NRP1-CendR mod: 6.6; RAD52 DNA ctr: inactive

How did CC(C)(C)OC(=O)NCc1ccc(CNC(=O)c2nc[nH]c2C(=O)NCc2ccccc2)cc1 do in these assays?
RAD52 inh: -2.9; miR122 inh: -3.1; RAD54 inh: -2.5; Glyco luc inh: 3.1; NRP1-CendR mod: 5.2

Results for CCOC(=O)N1CCN(C(=S)Nc2ccc3nc(N4CCN(CC)CC4)cc(C)c3c2)CC1 ?
RAD52 inh: 53.7*; miR122 inh: -17.3; RAD54 inh: 37.2; Glyco luc inh: -3.8; FID counter: 24.9; NRP1-CendR mod: 0.1; RAD52 DNA ctr: inactive

What do the screens show for `C[C@H]1CCCCO[C@@H](CN(C)C(=O)CCCN(C)C)[C@@H](C)CN([C@@H](C)CO)C(=O)c2cc(NC(=O)C3CCCCC3)ccc2O1`?
RAD52 inh: 8.2; miR122 inh: 2.5[16.7 µM]; RAD54 inh: -4.5

How did C[C@@H](c1ccccc1)N1C[C@H](COCc2ccccc2)Oc2cc(N3CC[C@H](N(C)C)C3)ccc2S1(=O)=O do in these assays?
RAD52 inh: 51.8*; NRP1-CendR mod: 2.5; RAD52 DNA ctr: inactive

How did COc1cc2nc(Nc3ccc(C)c(C)c3)nc(N)c2cc1OC do in these assays?
RAD52 inh: 90.5*; RAD54 inh: 34.1; Glyco luc inh: -6.3; FID counter: 19.0; NRP1-CendR mod: 6.6; RAD52 DNA ctr: inactive

Results for CO[C@@H]1CN(C)C(=O)c2ccc(NC(=O)c3ccc(Oc4ccccc4)cc3)cc2OC[C@@H](C)NC[C@@H]1C ?
RAD52 inh: 37.2

What do the screens show for `O=C(Nc1ccccc1Cl)N1[C@@H]2CNC[C@H]1C2c1ccc(-c2ccccc2)cc1` (some centres not stated)?
RAD52 inh: -2.1

Results for O=C(NCC[C@@H]1CC[C@@H](NC(=O)Nc2cc(F)ccc2F)[C@@H](CO)O1)Nc1ccc(F)cc1 ?
RAD52 inh: 21.6; RAD54 inh: -2.9

What do the screens show for `COCC(=O)N1[C@H](CO)[C@@H](c2ccccc2)C12CN(C(=O)c1cccnc1)C2`?
RAD52 inh: -11.8

Results for C#CCOCCOCCOCCNc1nc(N2CCN(C(=O)[C@H]([C@@H](C)CC)n3cc(CCCCN)nn3)CC2)nc(N2CCN(C(=O)[C@H](CCCCN)n3cc(CCCC)nn3)CC2)n1 ?
RAD52 inh: 54.3*; miR122 inh: 5.7; RAD54 inh: 0.4; Glyco luc inh: 0.7; NRP1-CendR mod: -0.8; RAD52 DNA ctr: inactive

What do the screens show for `Cc1sc2nc(CN3CCCCC3)nc(Nc3ccc4c(c3)OCCO4)c2c1C`?
RAD52 inh: 72.1*; Glyco luc inh: 1.2; FID counter: -2.4; NRP1-CendR mod: 3.6; RAD52 DNA ctr: inactive

Compound activity (PubChem)
